Assay results: PubChem BioAssay (NCI)
“And” between values parts separate entries of the source, which are not always exact repeats. Equal entries are not always repeated. About 79,000 compounds went through this panel and 15% of them were active in at least one assay; those are over-represented in the sample as a whole. Values without a mark were called inactive. The source made the active and inactive calls. Rule as the data show it: active = growth inhibition above about 70%; inactive = the rest.

How the values were obtained:
[1] = NCI Yeast Anticancer Drug Screen. Data for the rad50 strain (AID 155);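 also: 0% = growth of vehicle-only cultures of the same strain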; conditions: S. cerevisiae rad50 strain growth inhibition; at 50.0 µM; hits give high values
Procedure, shortened: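 A DNA repair-deficient yeast mutant serves as the test organism; compound-induced growth inhibition is calculated against vehicle-treated cells.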

[2] = NCI Yeast Anticancer Drug Screen. Data for the mec2-1 strain (AID 157); conditions: S. cerevisiae mec2-1 strain, at 50.0 µM, hits give high values
Procedure, shortened: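 Test agents were screened against the mec2-1 yeast strain, with defined DNA repair or cell cycle alteration. Growth was scored as inhibition against vehicle-only controls.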

[3] = NCI Yeast Anticancer Drug Screen. Data for the sgs1 mgt1 strain (AID 161);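 also: 0% = growth of cultures given vehicle only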; conditions: S. cerevisiae sgs1 mgt1 strain, at 50.0 µM, hits give high values
Procedure, shortened: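 Mutant yeast exposed to compound; growth scored against vehicle-only wells.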

[4] = NCI Yeast Anticancer Drug Screen. Data for the cln2 rad14 strain (AID 165);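 also: 0% = growth equal to vehicle treated cultures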; conditions: S. cerevisiae cln2 rad14 strain, at 50.0 µM, hits give high values
Procedure, shortened: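 Growth of compound-exposed yeast (cln2 rad14 genotype) measured and expressed as inhibition relative to vehicle.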

[5] = NCI Yeast Anticancer Drug Screen. Data for the bub3 strain (AID 167); conditions: S. cerevisiae bub3 mutant strain, at 50.0 µM, hits give high values
Procedure, shortened: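 Inhibition values come from growth of compound-treated mutant yeast normalised to vehicle-treated controls.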

[6] = NCI Yeast Anticancer Drug Screen. Data for the mlh1 rad18 strain (AID 175); conditions: S. cerevisiae mlh1 rad18 strain growth inhibition; at 50.0 µM; hits give high values
Procedure, shortened: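 In this whole-cell yeast screen, a strain with altered DNA damage repair is challenged with compound, and its growth is measured against matched vehicle-treated controls.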

Structure (SMILES)	growth inhibition [1]	growth inhibition [2]	growth inhibition [3]	growth inhibition [4]	growth inhibition [5]	growth inhibition [6]
CC(=O)OC1CCC2(C)C3CCC4(C)C(Oc5ccccc5)CCC4C3CC(Br)C2(O)C1 (stereo not drawn)	-48%	-29.9%	-35.9%	2.75%	-31.6%	-43%
CNC(Cc1ccccc1)c1cccc(O)c1 (stereo not drawn)	4.5%	-6.2%	-1.3%	-24.9%	0.4%	-5.15%
C/C=C(\CC)C1(C)C(=O)NC(=O)NC1=O	7.4%	7.8%	-5.7%	6.35%	1.4%	-4.1%
O=C(O)C(O)(c1ccccc1)C1CCCCC1 (stereo not drawn)	1% and 8.5%	-19.5% and 5.45%	-2.1% and -8.8%	18.6% and -7.65%	-30.9% and 0.6%	-1.6% and -2.85%
O=[N+]([O-])c1ccc(O)c(CBr)c1	35.5%	-5.15%	7.55%	18.6%	13.9%	4.95%
Clc1cc[c]([Sn]([Cl])([c]2ccc(Cl)cc2)[c]2ccc(Cl)cc2)cc1	98.5% (active)	98.5% (active)	98.8% (active)	97.7% (active)	97.5% (active)	98.3% (active)
COc1cc(C(CC(C)=O)c2cc3c(cc2OC(C)=O)OCO3)cc(OC)c1OC (stereo not drawn) (tested in a mixture with another compound)	5.1%	8.6%	17.2%	2.45%	5.15%	23.8%
CCCN=Cc1ccccc1O.CCCN=Cc1ccccc1O.[Ni]	37.5%	9.4%	18.6%	-35.9%	4.85%	29.8%
NC(=O)C(CBr)NCc1ccccc1 (stereo not drawn)	-0.1%	-13.6%	-6.15%	-27.8%	6.7%	-10.6%
O=P1(CCBr)NCCCO1 (stereo not drawn)	-5.25%	14.6%	-3.6%	-59.4%	-10.4%	7.5%
N#CC(c1ccccc1)c1ccccc1	-12.9%	9.35%	-4.55%	-17.6%	20.6%	31.3%
CC(=O)Nc1ccc(C(=O)O)cc1	5.05%	-1%	0.1%	33%	0.15%	1.8%
CC(C)(C)C1COP(=O)(Oc2ccccc2)OC1 (stereo not drawn)	2.35%	7.55%	-4.5%	-13.8%	19.4%	3.6%
Cc1cnc2ncn(Cc3c[nH]c(=O)[nH]c3=O)c(=O)c2c1	-0.45%	5.55%	-8%	14.2%	-18.4%	-11.5%
CC1(C)COP(=O)(c2ccccc2)N1 (stereo not drawn)	-14.1%	-21.4%	-7.4%	-24.4%	-1.5%	-3.1%
O=C1NN(c2ccccc2)C(=O)C1c1ccccc1 (stereo not drawn)	24.2%	28.8%	17.4%	9.75%	-5.9%	41.5%
CCCC(=O)OCC[N+](C)(C)C	-1.35% and 12.7%	-21.9% and -18.6%	-10.7% and 25.4%	18.9% and 5.95%	-12.1% and 6.6%	4.05% and 18.2%
O=CC(O)C(O)C(O)C(O)COP(=O)(O)Cc1ccccc1 (stereo not drawn)	-44.9% and 4.75%	-12.2% and -25.2%	-62% and -32.6%	-25.3% and 28.1%	-10.2% and -9.4%	-48% and 7.55%
O=P(O)(O)c1ccccc1.[Zn+2]	13.9%	16.4%	-0.45%	-14%	18.1%	24.2%

Structure (SMILES)	growth inhibition [1]	growth inhibition [2]	growth inhibition [3]	growth inhibition [4]	growth inhibition [5]	growth inhibition [6]
CCCCOP(=O)(CCCC)OCCCC.CCCCOP(=O)(CCCC)OCCCC.CCCCOP(=O)(CCCC)OCCCC.CCCCOP(=O)(CCCC)OCCCC.O.O.[Co+2].[O-][Cl+3]([O-])([O-])O	25.4%	5.55%	7.35%	17.6%	19.8%	5.8%
CC(C)OC(=O)C(C)Br (stereo not drawn)	-0.1%	-3.05%	-8.35%	3%	3.1%	1.15%
O=C1C=CC(=O)c2c(O)cccc21	27.4%	13.2%	38%	15.4%	41.3%	29.2%
COP(=O)(NC(C)=O)OC	11.6%	-14.7%	-4.5%	-45.8%	-10.5%	-1.55%
CC(C)[C@](O)(C(=O)OCC1=CC[N+]2([O-])CC[C@@H](O)[C@@H]12)[C@H](C)O (stereo partly drawn)	-10.2%	-46.3%	4.35%	-0.85%	-26.2%	-10.2%
COc1cc2c[n+](C)c3c4cc5c(cc4ccc3c2cc1OC)OCO5	-11.7%	-37.5%	-28.1%	-5.75%	-26.3%	-33.6%
Cc1csc(N/C(=N/[N+](=O)[O-])N(C)C)n1	-35.5%	0.65%	-9.15%	-10.8%	2.1%	-3.7%
Cc1ccc2n[se]nc2c1	11.6%	-15.4%	-16.8%	-0.3%	-15.1%	-8.15%
CC(C)CC(=O)[O-].CC(C)CC(=O)[O-].N.N.N.N.[Co+3].[O-][Cl+3]([O-])([O-])[O-]	-0.8% and -12.4%	9.7% and 11.6%	-28.9% and -24.1%	10.3% and 1.35%	15.8% and -0.6%	-14.5% and 2.55%
COC(=O)c1cccc(S(=O)(=O)F)c1	-9.85%	-5.05%	-15.7%	-13.4%	20.1%	-28.4%
CCCCC[N+]1=Cc2cc(O)c(O)cc2CC1	-11.1%	-5.7%	1.75%	-24.9%	-12.4%	-21.7%
O=P(c1ccccc1)(c1ccccc1)c1ccccc1.O=P(c1ccccc1)(c1ccccc1)c1ccccc1.O=P(c1ccccc1)(c1ccccc1)c1ccccc1.O=P(c1ccccc1)(c1ccccc1)c1ccccc1.[Co+2].[O-][Cl+3]([O-])([O-])O	22.7%	3.45%	17.9%	20.9%	13.8%	16.3%
CC1CC2C(CCC3(C)C2CC2(CC2)C3(C)O)C2(C)CCC(O)CC12O (stereo not drawn)	12.6%	8.55%	19.9%	-50%	-7.35%	1.9%
NP(=S)(Oc1ccc(Cl)cc1)Oc1ccc(Cl)cc1	96.8% (active)	65.1%	97.7% (active)	60.7%	49.3%	91.5% (active)
C/C(=N\N1CN(C(C)C(=O)O)P(N(CCO)CCO)N=C1N)c1cccs1 (stereo not drawn)	-5.45%	-11.2%	5.85%	-18.6%	7.95%	-8.4%
CC(C)CC1N=C(NN=C2CCCCC2)SP1(=O)NNc1ncccn1 (stereo not drawn)	1.25%	7.15%	12.5%	2.35%	0.4%	-0.1%
CS(=O)(=O)CCC(N)P(=O)(O)O (stereo not drawn)	-45.9%	-47.9%	-48.5%	-9.4%	-21.8%	-30.8%
CC(=O)OC1(C#N)CC2OC1C1NC21 (stereo not drawn)	5.7%	-8.8%	18.4%	8.8%	-14.7%	-13%
CNC(=O)Oc1ccc2c(C)cc(=O)oc2c1	21.1%	0.2%	4.55%	-27%	17.2%	15.3%
